The text below walks through data of PubChem BioAssay (NCI).

Common to all, as to assay: NCI-60 one-dose screen, 48 h (100 = growth as untreated, 0 = no growth, -100 = all killed)
One experiment deals with HCT-15 colon. Conditions: 10 µM unless noted.
The next experiment has as its system HT29 colon. Conditions: 10 µM unless noted.
The next experiment concerns SNB-75 CNS. Conditions: 10 µM unless noted.
A further experiment deals with SNB-19 CNS. Conditions: 10 µM unless noted.
For a further experiment, the system named is U251 CNS. Conditions: 10 µM unless noted.
For another experiment, the system named is PC-3 prostate. Conditions: 10 µM unless noted.
Another experiment has as its system SK-MEL-5 melanoma. Conditions: 10 µM unless noted.
The subject of a further experiment is UACC-62 melanoma. Conditions: 10 µM unless noted.
The subject of a further experiment is LOX IMVI melanoma. Conditions: 10 µM unless noted.
A further experiment deals with SK-MEL-28 melanoma. Conditions: 10 µM unless noted.
The test system of a further experiment is SK-MEL-2 melanoma. Conditions: 10 µM unless noted.
A further experiment concerns EKVX NSCLC. Conditions: 10 µM.
For a further experiment, the system named is SN12C renal. Conditions: 10 µM unless noted.
For a further experiment, the system named is UO-31 renal. Conditions: 10 µM unless noted.
In another experiment the test system is TK-10 renal. Conditions: 10 µM unless noted.
The next experiment concerns ACHN renal. Conditions: 10 µM unless noted.
Another experiment relates to A498 renal. Conditions: 10 µM unless noted.
The test system of a further experiment is CCRF-CEM leukemia. Conditions: 10 µM.
For another experiment, the system named is MOLT-4 leukemia. Conditions: 10 µM unless noted.
The next experiment relates to CAKI-1 renal. Conditions: 10 µM unless noted.

The panel holds about 83,000 compounds, 20% with a hit somewhere; the sample as a whole holds those more often.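 Compound tested at a single concentration for 48 hours in 96-well plates; a percent growth value below 10 was scored as active.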 A number with no mark means an inactive call. Activity calls are given as the source filed them.

As to `COc1ccc(-c2nc(SCC(C)C)nc(Nc3ccccc3)c2C#N)cc1`, the growth in the experiment on HCT-15 colon was 83.4%; in the experiment on HT29 colon, 78.9%; with SNB-75 CNS, 89%; in the experiment with SNB-19 CNS, 81.3%; in the experiment with U251 CNS, 50.5%; in the experiment on PC-3 prostate it was 86.9%. Moreover, the growth in the experiment on SK-MEL-5 melanoma is 96.7%; in the experiment on UACC-62 melanoma it was 88.1%; with LOX IMVI melanoma it was 80.1%; in the experiment on SK-MEL-28 melanoma, 112%; in the experiment with SK-MEL-2 melanoma, 111%; in the experiment on EKVX NSCLC, 85%. The growth with SN12C renal is 60.2%; in the experiment on UO-31 renal, 56.8%; with TK-10 renal, 46.9%; in the experiment with ACHN renal, 27.4%; in the experiment with A498 renal, 75.2%; in the experiment on CCRF-CEM leukemia it was 64.6%. The growth in the experiment on MOLT-4 leukemia was 88.2%.
Regarding `Nc1ccc(N=Nc2ccccc2)c2cc(S(=O)(=O)O)ccc12`, the growth in the experiment on HCT-15 colon is 104%; with HT29 colon it was 94.6%; in the experiment on SNB-75 CNS, 82.5%; with SNB-19 CNS it was 101%; in the experiment with U251 CNS, 101%; in the experiment with PC-3 prostate, 96%. For the same molecule, the growth with SK-MEL-5 melanoma is 107%; with UACC-62 melanoma, 103%; with LOX IMVI melanoma, 97.7%; in the experiment on SK-MEL-28 melanoma it was 118%; with SK-MEL-2 melanoma, 91.1%; with EKVX NSCLC it was 105%. Besides, the growth with SN12C renal is 108%; with UO-31 renal, 86.7%; in the experiment with TK-10 renal, 92.9%; with ACHN renal it was 104%; in the experiment with CCRF-CEM leukemia it was 99.9%; with MOLT-4 leukemia, 106%.
With `O=C(Oc1ccccc1)c1ccccc1Cl`, the growth with HCT-15 colon was 98%; in the experiment with HT29 colon it was 118%; with SNB-75 CNS, 89.6%; in the experiment with SNB-19 CNS it was 104%; in the experiment on U251 CNS, 98.5%; in the experiment on PC-3 prostate, 95%. The growth is 104% in the experiment with SK-MEL-5 melanoma; 107% in the experiment with UACC-62 melanoma; 107% with LOX IMVI melanoma; 107% in the experiment on SK-MEL-28 melanoma; 123% in the experiment with SK-MEL-2 melanoma; 99.6% in the experiment with EKVX NSCLC. Also, the growth was 107% in the experiment with SN12C renal; 96.7% with UO-31 renal; 111% with TK-10 renal; 102% in the experiment with ACHN renal; -11.9% (active) with CCRF-CEM leukemia; 110% in the experiment with MOLT-4 leukemia.
`CCCCCCCCCCN1CC2CCCCC2C1` (stereo not given): the growth with HCT-15 colon was 35%; with HT29 colon, 19.8%; in the experiment on SNB-75 CNS, 66.3%; in the experiment with SNB-19 CNS it was 79.7%; with U251 CNS, 53.4%; in the experiment with PC-3 prostate, 48.4%. Further, the growth is 49% in the experiment with SK-MEL-5 melanoma; 89.4% in the experiment with UACC-62 melanoma; 47.1% in the experiment with LOX IMVI melanoma; 90.6% in the experiment on SK-MEL-28 melanoma; 95.2% in the experiment on SK-MEL-2 melanoma; 63% in the experiment on EKVX NSCLC. The growth with SN12C renal was 75.7%; in the experiment with UO-31 renal, 65.5%; in the experiment on TK-10 renal, 81.4%; in the experiment on ACHN renal, 80.1%; in the experiment on CCRF-CEM leukemia it was 46.1%; with MOLT-4 leukemia it was 50.2%.
Take `Cc1nc2ccccc2c(=O)n1-c1cccc(OCc2cn(-c3cccc(O)c3)nn2)c1`: the growth in the experiment on HCT-15 colon was 107%; in the experiment with HT29 colon, 96.8%; in the experiment on SNB-75 CNS, 88.4%; with SNB-19 CNS it was 91.2%; with U251 CNS, 98.2%; with PC-3 prostate, 87.6%. The growth in the experiment with SK-MEL-5 melanoma is 87%; in the experiment with UACC-62 melanoma it was 81.1%; in the experiment on LOX IMVI melanoma, 94.6%; in the experiment with SK-MEL-28 melanoma, 103%; with SK-MEL-2 melanoma it was 90.6%; in the experiment on EKVX NSCLC, 103%. Moreover, the growth in the experiment with SN12C renal was 97.4%; in the experiment with UO-31 renal, 68.2%; in the experiment on TK-10 renal, 100%; with ACHN renal it was 93.8%; in the experiment on CCRF-CEM leukemia it was 88.3%; in the experiment on MOLT-4 leukemia, 80.8%.
As to `CCCNC(=O)Oc1ccc(/C(=C(/CC)Cc2ccccc2)c2ccc(OCCN(CC)CC)cc2)cc1`, the growth is 7.99% (active) in the experiment with HCT-15 colon; -14.8% (active) in the experiment with HT29 colon; 63.6% in the experiment on SNB-75 CNS; 87.7% in the experiment with SNB-19 CNS; 45.1% with U251 CNS; 60.8% in the experiment on PC-3 prostate. Further, the growth was 39.8% in the experiment with SK-MEL-5 melanoma; 91.7% with UACC-62 melanoma; 63.9% in the experiment on LOX IMVI melanoma; 92.9% in the experiment with SK-MEL-28 melanoma; 101% in the experiment with SK-MEL-2 melanoma; 79.3% with EKVX NSCLC. The growth was 78.6% in the experiment on SN12C renal; 51.5% with UO-31 renal; 85.8% in the experiment on TK-10 renal; 90.1% in the experiment on ACHN renal; 57.7% with CCRF-CEM leukemia; 46.9% in the experiment on MOLT-4 leukemia.
Consider `O=C(Nn1cnc2ccccc21)N1CCCC1`, for which the growth in the experiment with HCT-15 colon is 112%; in the experiment with HT29 colon it was 109%; with SNB-75 CNS, 107%; in the experiment on SNB-19 CNS, 110%; in the experiment on U251 CNS, 99.8%; with PC-3 prostate it was 106%. Moreover, the growth in the experiment on SK-MEL-5 melanoma was 113%; with UACC-62 melanoma, 105%; in the experiment with LOX IMVI melanoma, 98.1%; in the experiment with SK-MEL-28 melanoma, 116%; in the experiment on SK-MEL-2 melanoma, 116%; in the experiment on EKVX NSCLC, 94%. The growth in the experiment on SN12C renal was 106%; in the experiment with UO-31 renal, 88.1%; with TK-10 renal, 113%; in the experiment on CAKI-1 renal, 98.8%; in the experiment on A498 renal, 115%; in the experiment with CCRF-CEM leukemia it was 127%. For the same molecule, in the experiment with MOLT-4 leukemia, the growth is 87.1%.
Take `COC(c1ccccc1)C(Br)C(=O)c1ccccc1` (stereo not given): the growth with HCT-15 colon was 90.7%; in the experiment on HT29 colon it was 106%; with SNB-75 CNS, 86.5%; in the experiment on SNB-19 CNS, 96.3%; with U251 CNS, 95.1%; in the experiment on PC-3 prostate, 91.3%. Further, the growth in the experiment on SK-MEL-5 melanoma is 94.1%; in the experiment on UACC-62 melanoma it was 84.9%; in the experiment on LOX IMVI melanoma, 97.8%; with SK-MEL-28 melanoma it was 102%; in the experiment on SK-MEL-2 melanoma, 95.7%; in the experiment on EKVX NSCLC, 103%. The growth was 94.3% in the experiment with SN12C renal; 75.8% in the experiment with UO-31 renal; 94.6% in the experiment on ACHN renal; 85% with CAKI-1 renal; 98.6% in the experiment with A498 renal; 69.9% with CCRF-CEM leukemia. For the same molecule, in the experiment on MOLT-4 leukemia, the growth was 98%.
Consider `CC1=C(C)C(=O)C(C(C)C2=C(C)C(=O)C(C)=C(C)C2=O)=C(C)C1=O`, for which the growth in the experiment on HCT-15 colon is 99.7%; in the experiment on HT29 colon it was 68.7%; in the experiment with SNB-75 CNS, 96.6%; in the experiment on SNB-19 CNS, 99%; in the experiment with U251 CNS, 81%; in the experiment on PC-3 prostate, 52.4%. In addition, the growth in the experiment on SK-MEL-5 melanoma is 75%; with UACC-62 melanoma it was 85%; in the experiment with LOX IMVI melanoma, 81%; in the experiment with SK-MEL-28 melanoma it was 117%; in the experiment with SK-MEL-2 melanoma, 97.8%; with EKVX NSCLC, 61.7%. Further, the growth in the experiment with SN12C renal was 120%; in the experiment on UO-31 renal, 83.8%; in the experiment with CAKI-1 renal, 142%; in the experiment with A498 renal it was 84.6%; with CCRF-CEM leukemia, 67.4%; with MOLT-4 leukemia, 32.9%.
